We go through 105 compounds from ChEMBL document CHEMBL4513216, “Probing the Open Global Health Chemical Diversity Library for Multistage-Active Starting Points for Next-Generation Antimalarials” (ACS Infect Dis, 2020).

Out of some 69,000 compounds screened, about 8,600 (12%) showed an effect of 50% or more. Only a selection was taken, and strong results are over-represented in it overall.

In this test the test system is Plasmodium berghei. The test is described as follows: Screen against P. berghei liver stage (PbLuc), transformed with Luciferase, at 10uM. The format is functional, HepG2. The note with it: tested at 10 uM.
As to `CCOc1ccc(C2SCC(=O)Nc3c2c(=O)[nH]n3C(CC)CC)cc1` (stereo not given), the INHIBITION was -19.7%. Take `CN(CCN1CCOCC1)S(=O)(=O)CC1CCCC1`: the INHIBITION is 38.7%.

For `CN(C)c1ccc(C(=O)NCCCc2ccccn2)cn1`, the INHIBITION turned out to be 62.8%. For the compound `c1nc2c(c(C3CC3)n1)CCN(Cc1ccc3c(c1)OCO3)CC2`, the INHIBITION was found to be 21.8%. Consider `Cc1cccc(CN2C(=O)CO[C@@H]3CN(C4CCOCC4)C[C@H]32)c1`, for which the INHIBITION is given as -18.2%. In the case of `COc1ccc2cc(C(=O)NCCc3nc(C)no3)[nH]c2c1`, the INHIBITION is reported as -1.79%. On to `CS(=O)(=O)NCc1nnc2n1CCN(Cc1cccs1)CC2`, for which the INHIBITION came out at 34.6%. As for `CC(C)c1cc(C(=O)N2CCN(c3ccncc3)CC2)n(C)n1`, the INHIBITION is given as -106%. As to `COCC1CN(Cc2ccncc2)Cc2nn(C)cc21` (stereo not given), the INHIBITION is -5.05%. `O=C1CSC(C(F)(F)F)c2c(O)nn(C3CCCCC3)c2N1` (stereo not given): the INHIBITION was 38.1%. Next, `CC(=O)N1CCc2ccc(S(=O)(=O)N3CCCCC3C)cc21` (stereo not given): -0.178%. On to `Cc1ccc(NCCCNc2nccc(-c3cn(C)nc3C)n2)nc1`, for which the INHIBITION amounted to 51.2%. Next, `O=C1OCCC1N1CCN(c2ccccn2)CC1` (stereo not given): 59.3%; `CNC(=O)c1cnc(C)nc1CCNC(=O)CCc1ccccc1`: -0.232%; `C[C@]1(O)CN(CCC(N)=O)CC[C@@H]1Oc1cccc(F)c1`: 53%.

On to `Cc1noc(C)c1CN1CCc2ncc(CN(C)C)n2CC1`, for which the INHIBITION is 57.1%. Next, `CCOc1c(F)cccc1C(=O)N(CC)C(C)c1ccncc1` (stereo not given): 31.2%. Next, `O=C1NCCN1C1CCN(Cc2ccccn2)CC1`: -14.2%; `CN(Cc1ccsc1)C(=O)Nc1ccc(N(C)C)nc1`: 33.8%; `Cc1nc(CC(=O)N2CCCC2c2nc(-c3ccccc3)no2)cs1` (stereo not given): 38.2%. As to `O=C(c1cccc(-c2ncc[nH]2)c1)N1CC[C@H](CO)[C@@H](O)C1`, the INHIBITION came to -12.1%. Consider `O=C(c1cn(-c2ccccc2Cl)nn1)N1CCSCC1`, for which the INHIBITION came out at -28.8%. Take `Fc1ccc(CN2CCCC3(CCN(Cc4ncc[nH]4)C3)C2)cc1F` (stereo not given): the INHIBITION was 26%. As to `O=C(CS(=O)(=O)Cc1ccccc1)NC1CCCCNC1=O` (stereo not given), the INHIBITION is on record as 5.7%.

`O=C(c1n[nH]c2c1CCC2)N1CCCC1c1nc(-c2ccccc2)no1` (stereo not given): the INHIBITION is -68.4%. As to `Cc1n[nH]c(CN2CCN(c3ncnc4scc(C)c34)CC2)c1Cl`, the INHIBITION worked out at 68.2%. On to `Cn1cc(S(=O)(=O)N2CCN(S(=O)(=O)c3ccc(Br)s3)CC2)cn1`, for which the INHIBITION is listed as 43.2%.

On to `Cc1ccc(CNC(C)c2ccc(N3CCN(C)CC3)c(F)c2)o1` (stereo not given), for which the INHIBITION is -11%.

For `Cc1cc(C)n(C2CCCN(C(=O)c3ccc(F)c(F)c3)C2)n1` (stereo not given), the INHIBITION is 18.7%. In the case of `COc1ccc(C2CCCN2C(=O)NCCn2ccnc2)cc1OC` (stereo not given), the INHIBITION is given as -20.965%.

For the compound `CCC(C)C(=O)NCCc1nc(C(F)(F)F)cs1` (stereo not given), the INHIBITION is on record as 5.42%. As to `CCn1c(C)nnc1CN(C)C1CCN(CC2CCC2)C1` (stereo not given), the INHIBITION was determined as -4.16%. With `O=C(O)[C@]12CCCN(Cc3ccoc3)C[C@H]1CN(c1ncccn1)C2`, the INHIBITION is 7.24%. With `CN1CCO[C@@H]2CN(C(=O)Cc3cccs3)CC[C@@H]2C1`, the INHIBITION is recorded as 26.7%. As for `Cc1csc(NC(=O)c2cccnc2N2CCOCC2)n1`, the INHIBITION worked out at -3.39%.

As to `Cc1cnc(CN(C)C2CCCN(c3cccnn3)C2)cn1` (stereo not given), the INHIBITION is given as 3.19%. With `CC(=O)N1CCC(C(=O)N2CCCC(Cc3cccc(C)n3)C2)CC1` (stereo not given), the INHIBITION worked out at -18.9%. In the case of `O=C([C@@H]1CCO[C@@H]2CCN(CCc3ccccc3)C[C@@H]21)N1CCCC1`, the INHIBITION is on record as -101%.

As for `CCCN1C[C@H](NC(=O)c2cc(C)no2)[C@@H](c2ccc(OC)cc2)C1`, the INHIBITION was 35.2%. With `O=C(NC[C@H]1OC[C@@H](NC2CCCC2)[C@@H]1O)C1CCCC1`, the INHIBITION was 30.5%. Next, `Cc1cc(C(F)F)nn1C(C)C(=O)NCc1ncc[nH]1` (stereo not given): -1.21%; `COc1cccc(CN2CCC3(CC2)CCN(c2ncc(C)cn2)C3)c1`: 65.9%; `Cc1ccn2c(=O)cc(CSCC(=O)Nc3nnc(C(C)C)s3)nc2c1`: 52.5%. Next, `Cc1cccc(C2(C(=O)NCC3CN(C)CCO3)CC2)c1` (stereo not given): 19.8%; `Cc1nc(C)c(CCNC(Cc2ccncc2)C(F)(F)F)s1` (stereo not given): 48.5%; `CNC(=O)c1ccc(-c2ccc(CNC(=O)COC)cc2)nc1C`: 10.9%. As for `c1cncc(CN2CCn3cc(CN4CCCCC4)nc3C2)c1`, the figure is 35.8%. On to `O=C(NCc1cccnc1-n1cncn1)c1ccc2c(c1)CCO2`, for which the INHIBITION came out at -0.113%. With `Cc1nn(C)c2ncc(CN3CCCCCC3)cc12`, the INHIBITION is 44.9%. Turning to `CC(C)(C)c1nc(CN(Cc2ccccc2F)C2CCCCC2)no1`, the INHIBITION came out at 35.3%. Turning to `CCCn1c(C)c(CC(=O)NCCC(N)=O)c2c1CC(C)(C)CC2=O`, the INHIBITION worked out at 69.6%.

For the compound `O=C(c1ccc(Cn2cnnn2)cc1)N1CCC(c2ccncc2)CC1`, the INHIBITION worked out at -23%. For the compound `CC(=O)Nc1ccc(S(=O)(=O)NC(=O)CCC2CCCO2)cc1` (stereo not given), the INHIBITION was determined as 57.2%. As for `O=C(c1ccc2c(c1)[nH]c(=O)n2C1CCCC1)N1CC(O)C1`, the figure is 44.3%; as for `Cc1cccc(CN2C[C@@H]3CN(C(=O)c4ccsc4)C[C@@H]3C2=O)n1`, 23.6%; as for `Clc1snnc1CN1CCCC(Cn2cncn2)C1` (stereo not given), 62.1%. With `CN(C)C(=O)C1OC2(CCN(C(=O)N(C)C)CC2)c2ccccc21` (stereo not given), the INHIBITION is 14.1%.

As for `O=C(N1CCCC(n2cncn2)C1)C1(c2ccccc2F)CCCC1` (stereo not given), the INHIBITION is reported as 22.3%. With `Cn1ccc(CN2CCN(CC3CC3)CC2)cc1=O`, the INHIBITION turned out to be 21.5%. As for `NC(=O)C(NC1CCN(Cc2ccc(F)cc2)CC1)c1ccccc1` (stereo not given), the figure is -106%; as for `c1cc(-c2nc(CN3CCc4c(ncn4C4CC4)C3)cs2)cs1`, 22.6%. Take `Cn1cccc1C(=O)N1CCn2cc(CNC(=O)CC3CC3)nc2C1`: the INHIBITION stood at 9.67%. Turning to `CC(C)NC(=O)c1nnn(-c2cccc(F)c2)c1C1CC1`, the INHIBITION is -18.9%. Next, `N#Cc1ccc(S(=O)(=O)Nc2cnn(C3CCOCC3)c2)cc1`: 5.51%; `CCn1ncc2c1CCCC2NCc1cc(C)ccc1OC` (stereo not given): 9.14%.

Consider `COCCN1CCC2(CC1)CC(CC(N)=O)c1ccc(F)cc12` (stereo not given), for which the INHIBITION amounted to -8.85%.

As for `Cc1nccn1C1CCCN(C(=O)c2ccc3c(c2)COC3)C1` (stereo not given), the INHIBITION amounted to 57.8%.

On to `Cc1ccc(CN2CCc3c(COC(C)C)nn(C)c3C2)s1`, for which the INHIBITION is given as 22.2%.

Regarding `CCC(C)CS(=O)(=O)NC(=O)C1CCC1` (stereo not given), the INHIBITION was determined as 62.3%. With `Cc1nc(C)n(CC2CCCN2Cc2nc(-c3ccoc3)no2)n1` (stereo not given), the INHIBITION is listed as 7.925%.

Regarding `CC(=O)N1CCN(Cc2ccc(F)cc2)CC2(CC(=O)N(C)C2)C1` (stereo not given), the INHIBITION is on record as -6.05%. Consider `Cn1cccc1C(=O)N1C[C@@H]2CCCO[C@@H]2[C@H](N2CCOCC2)C1`, for which the INHIBITION is on record as 30.5%. With `COc1cc(C2Nc3cc(Cl)ccc3C3=NCCN32)cc(OC)c1OC` (stereo not given), the INHIBITION stood at 38.8%. With `Cc1csc(N2CCCN(C(=O)c3c(C)noc3C)CC2)n1`, the INHIBITION is -19.6%.

As for `CCNC(=O)[C@@H]1C[C@H](NC(=O)Cc2ccsc2)CN1Cc1ccc(C)o1`, the INHIBITION stood at 24.6%.

`O=C(Nc1ccc(Cl)cn1)c1cncc(C2CCNCC2)n1`: the INHIBITION was -10.4%.

As to `O=C(O)Cc1nc2nccc(-c3ccc(F)cc3)n2n1`, the INHIBITION worked out at 11.5%. `CC(C)=CCN1CCN(CCCc2ccccc2)[C@H]2CS(=O)(=O)C[C@H]21`: the INHIBITION is recorded as 51.3%. Consider `Cc1oc(-c2ccsc2)nc1CNC(C)Cn1cccn1` (stereo not given), for which the INHIBITION came out at 39.7%.

Regarding `COC(=O)c1cc(C(=O)N2CCC(C)CC2)n(-c2ccccc2)n1`, the INHIBITION was 22.265%. Next, `Fc1ccc(CN2CC[C@H]3O[C@@H](COCC4CCOCC4)CC[C@H]32)cc1`: 56.3%; `CCn1nc(C)c(S(=O)(=O)Nc2ccccc2C(=O)OC)c1C`: 29.7%. Regarding `CN(C)CC1CSCCCN1C(=O)c1cccc(C(F)(F)F)c1` (stereo not given), the INHIBITION is recorded as 4.35%. On to `c1cnnc(N2CCCC(NCc3nc(-c4cccs4)no3)C2)c1` (stereo not given), for which the INHIBITION was 60.3%.

For the compound `CN(c1ccncn1)C1CC2(CCN(C(=O)Cc3cccs3)C2)C1` (stereo not given), the INHIBITION is 51.5%. For the compound `c1ccc2c(Cc3nnc([C@H]4CCN(C5CCOCC5)C4)o3)c[nH]c2c1`, the INHIBITION was determined as 56.1%. For the compound `COc1cc(NC(=O)c2ccc(CN3CC[C@H](O)C3)cc2)cc(OC)c1`, the INHIBITION is 67.6%. For the compound `O=C(c1cccnc1)N1CCc2c(nc(N3CCCC3)[nH]c2=O)C1`, the INHIBITION is 46%. Next, `COCCNC(=O)C(C)n1nc(-c2ccco2)cc(N)c1=O` (stereo not given): 42.6%. Turning to `CCc1ncc2c(n1)CN(C(C)C(=O)Nc1ccc(Cl)cn1)CC2` (stereo not given), the INHIBITION was 48.2%. For `COCCN1CCO[C@H]2CN(Cc3cc[nH]n3)C[C@H]21`, the INHIBITION stood at 40.3%. Regarding `CC(C)NC(=O)Nc1ccc(-c2nc3c([nH]2)CCNC3)cc1`, the INHIBITION was determined as -100%. Consider `c1ccc(-c2cnc(CN3CCCC3Cn3cccn3)o2)cc1` (stereo not given), for which the INHIBITION is on record as 40.9%.

With `CCC(CC)(CNC(=O)OC(C)(C)C)NC(=O)C1CCCO1` (stereo not given), the INHIBITION came out at 56.6%. Next, `CS(=O)(=O)N1C[C@H](C(=O)Nc2cccnc2)C[C@H]2OCC[C@H]21`: 30.5%.

For `Cc1nccn1-c1ccc(CNS(=O)(=O)N2CCC(C)CC2)cn1`, the INHIBITION was 76%.

For `O=C(NCc1ccco1)[C@H]1COC[C@H]2CN(Cc3ccccn3)C[C@H]21`, the INHIBITION was found to be 15.9%.

With `CCc1csc(C2CCCN(C(=O)c3ccccn3)C2)n1` (stereo not given), the INHIBITION stood at 14.1%. Regarding `Cc1ccc(NC2CCN(C(=O)COC3CCCC3)CC2)nn1`, the INHIBITION is reported as -28.4%.

With `NCC1Cc2cc(Cl)cc(-c3cncc(C(=O)N4CCCCC4)n3)c2O1` (stereo not given), the INHIBITION came out at 24.8%. With `Cc1nn(C)cc1-c1ccnc(N(C)Cc2noc(C(C)C)n2)n1`, the INHIBITION is -147%.

As to `O=C(COCC(=O)N(c1ccccc1)c1ccccc1)N1CCCC1`, the INHIBITION turned out to be -7.27%. In the case of `Cc1nc(CNC(=O)c2cc(COc3cccc(F)c3)[nH]n2)n[nH]1`, the INHIBITION is listed as 10.1%. Take `Cc1cccc(Sc2nccn(C)c2=O)c1`: the INHIBITION was found to be 20.3%. Take `CCCN(CCC)C(=O)c1sc(C)nc1C`: the INHIBITION was -3.14%.
